ChEMBL document CHEMBL1961873, “Compounds: GSK PKIS; Assays: Nanosyn kinase panel” (2012)

Legend:
[1] = molecular target: Protein kinase C gamma type (Homo sapiens) (UniProt P05129); settings: at 1 µM;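 note: each value is an averaged percent inhibition of the enzyme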
[2] = molecular target: T1, Protein kinase C iota type (Homo sapiens) (UniProt P41743); settings: at 0.1 µM
T1 sequence (whole entry): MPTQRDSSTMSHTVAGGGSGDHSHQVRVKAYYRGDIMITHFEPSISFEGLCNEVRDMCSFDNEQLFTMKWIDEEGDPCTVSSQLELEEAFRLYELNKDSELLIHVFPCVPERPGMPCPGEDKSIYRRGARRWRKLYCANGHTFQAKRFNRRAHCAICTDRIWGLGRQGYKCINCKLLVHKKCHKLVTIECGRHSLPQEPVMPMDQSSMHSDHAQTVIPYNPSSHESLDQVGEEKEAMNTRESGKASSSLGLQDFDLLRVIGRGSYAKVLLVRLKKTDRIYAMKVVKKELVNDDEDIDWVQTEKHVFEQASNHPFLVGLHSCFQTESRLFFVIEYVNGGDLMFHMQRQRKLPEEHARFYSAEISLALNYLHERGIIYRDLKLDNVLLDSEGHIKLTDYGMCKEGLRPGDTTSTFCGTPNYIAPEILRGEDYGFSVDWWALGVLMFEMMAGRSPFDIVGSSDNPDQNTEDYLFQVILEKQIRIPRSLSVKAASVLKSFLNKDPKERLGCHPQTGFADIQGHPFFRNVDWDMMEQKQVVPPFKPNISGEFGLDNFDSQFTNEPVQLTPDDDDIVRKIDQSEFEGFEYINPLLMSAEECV

[3] = molecular target: T1, Protein kinase C iota type (Homo sapiens); settings: at 1 µM
[4] = molecular target: Protein kinase C theta type (Homo sapiens) (UniProt Q04759); settings: at 0.1 µM
[5] = molecular target: Protein kinase C theta type (Homo sapiens) (UniProt Q04759); settings: at 1 µM
[6] = molecular target: Protein kinase C beta type (Homo sapiens) (UniProt P05771); settings: at 0.1 µM
[7] = molecular target: Protein kinase C beta type (Homo sapiens) (UniProt P05771); settings: at 1 µM
[8] = molecular target: T2, Serine/threonine-protein kinase D1 (Homo sapiens) (UniProt Q15139); settings: at 0.1 µM
T2 sequence (whole entry): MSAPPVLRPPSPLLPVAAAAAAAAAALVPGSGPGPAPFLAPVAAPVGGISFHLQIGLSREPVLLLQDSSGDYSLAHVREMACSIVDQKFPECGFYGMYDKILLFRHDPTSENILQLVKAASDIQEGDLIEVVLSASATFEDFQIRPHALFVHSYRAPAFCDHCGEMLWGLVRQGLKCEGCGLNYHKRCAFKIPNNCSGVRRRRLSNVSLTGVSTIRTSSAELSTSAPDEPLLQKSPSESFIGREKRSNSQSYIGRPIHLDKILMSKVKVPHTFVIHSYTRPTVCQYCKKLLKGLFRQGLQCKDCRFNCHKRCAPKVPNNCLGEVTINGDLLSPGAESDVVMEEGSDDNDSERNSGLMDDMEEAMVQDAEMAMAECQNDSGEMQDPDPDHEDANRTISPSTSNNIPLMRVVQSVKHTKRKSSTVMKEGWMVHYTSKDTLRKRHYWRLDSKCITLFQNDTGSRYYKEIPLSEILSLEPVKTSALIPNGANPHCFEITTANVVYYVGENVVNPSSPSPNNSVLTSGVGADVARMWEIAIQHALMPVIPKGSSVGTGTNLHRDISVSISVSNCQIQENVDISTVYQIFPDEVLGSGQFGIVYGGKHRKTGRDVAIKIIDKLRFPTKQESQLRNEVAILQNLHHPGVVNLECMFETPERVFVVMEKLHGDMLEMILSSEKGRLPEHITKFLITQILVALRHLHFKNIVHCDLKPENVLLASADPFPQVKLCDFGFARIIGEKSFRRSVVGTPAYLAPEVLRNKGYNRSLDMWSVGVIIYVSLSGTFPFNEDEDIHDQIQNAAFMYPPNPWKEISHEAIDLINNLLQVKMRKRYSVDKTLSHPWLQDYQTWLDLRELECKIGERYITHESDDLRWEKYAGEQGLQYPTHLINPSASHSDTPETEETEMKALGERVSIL

[9] = molecular target: T2, Serine/threonine-protein kinase D1 (Homo sapiens); settings: at 1 µM
[10] = molecular target: T3, Serine/threonine-protein kinase D2 (Homo sapiens) (UniProt Q9BZL6); settings: at 0.1 µM
T3 sequence (whole entry): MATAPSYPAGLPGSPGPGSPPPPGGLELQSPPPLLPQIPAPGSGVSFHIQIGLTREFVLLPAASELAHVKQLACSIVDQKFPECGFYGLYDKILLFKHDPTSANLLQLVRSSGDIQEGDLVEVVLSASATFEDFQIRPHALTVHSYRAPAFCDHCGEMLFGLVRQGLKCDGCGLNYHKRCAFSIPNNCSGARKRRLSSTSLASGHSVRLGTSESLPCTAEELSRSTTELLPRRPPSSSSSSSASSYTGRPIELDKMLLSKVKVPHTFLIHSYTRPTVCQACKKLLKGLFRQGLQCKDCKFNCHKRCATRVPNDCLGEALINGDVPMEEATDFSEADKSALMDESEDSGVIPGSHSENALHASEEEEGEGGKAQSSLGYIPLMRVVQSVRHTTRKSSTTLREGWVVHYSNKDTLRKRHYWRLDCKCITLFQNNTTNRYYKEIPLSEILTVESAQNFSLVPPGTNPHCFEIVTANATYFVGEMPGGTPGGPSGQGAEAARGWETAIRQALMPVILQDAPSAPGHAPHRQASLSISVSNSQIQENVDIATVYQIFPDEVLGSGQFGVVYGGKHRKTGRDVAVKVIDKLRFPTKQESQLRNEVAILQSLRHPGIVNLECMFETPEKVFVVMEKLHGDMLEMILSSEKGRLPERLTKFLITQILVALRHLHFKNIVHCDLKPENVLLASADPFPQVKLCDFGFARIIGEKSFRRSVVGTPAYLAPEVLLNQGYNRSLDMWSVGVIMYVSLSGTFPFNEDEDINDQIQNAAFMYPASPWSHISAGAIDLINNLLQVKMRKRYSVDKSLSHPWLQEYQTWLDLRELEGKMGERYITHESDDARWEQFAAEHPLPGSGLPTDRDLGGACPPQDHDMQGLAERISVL

[11] = molecular target: T3, Serine/threonine-protein kinase D2 (Homo sapiens); settings: at 1 µM
[12] = molecular target: T4, Serine/threonine-protein kinase D3 (Homo sapiens) (UniProt O94806); settings: at 0.1 µM
T4 sequence (whole entry): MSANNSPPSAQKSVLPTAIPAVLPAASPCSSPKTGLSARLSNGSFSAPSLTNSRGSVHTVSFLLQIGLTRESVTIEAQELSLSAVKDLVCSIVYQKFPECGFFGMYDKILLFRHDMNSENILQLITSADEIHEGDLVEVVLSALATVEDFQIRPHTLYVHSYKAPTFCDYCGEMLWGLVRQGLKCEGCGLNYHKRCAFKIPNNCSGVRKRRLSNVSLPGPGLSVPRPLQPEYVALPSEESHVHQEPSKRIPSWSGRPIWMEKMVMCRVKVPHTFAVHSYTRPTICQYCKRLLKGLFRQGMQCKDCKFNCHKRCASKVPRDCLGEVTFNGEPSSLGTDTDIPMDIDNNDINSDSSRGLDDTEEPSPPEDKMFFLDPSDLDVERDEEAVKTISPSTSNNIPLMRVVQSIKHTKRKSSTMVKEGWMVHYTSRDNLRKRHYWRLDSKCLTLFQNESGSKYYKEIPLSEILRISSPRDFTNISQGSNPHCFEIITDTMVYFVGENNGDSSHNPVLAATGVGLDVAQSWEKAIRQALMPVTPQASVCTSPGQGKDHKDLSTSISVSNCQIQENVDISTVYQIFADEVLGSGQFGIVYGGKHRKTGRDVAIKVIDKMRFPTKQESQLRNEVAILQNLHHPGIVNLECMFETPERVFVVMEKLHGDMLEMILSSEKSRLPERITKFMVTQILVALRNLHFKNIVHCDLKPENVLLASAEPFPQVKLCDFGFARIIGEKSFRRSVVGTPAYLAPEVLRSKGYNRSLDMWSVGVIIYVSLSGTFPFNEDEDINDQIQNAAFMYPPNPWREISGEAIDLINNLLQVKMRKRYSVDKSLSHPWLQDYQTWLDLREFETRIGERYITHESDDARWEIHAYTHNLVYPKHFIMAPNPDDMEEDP

[13] = molecular target: T4, Serine/threonine-protein kinase D3 (Homo sapiens); settings: at 1 µM
[14] = molecular target: T5, cGMP-dependent protein kinase 1 (Homo sapiens) (UniProt Q13976); settings: at 0.1 µM
T5 sequence (whole entry): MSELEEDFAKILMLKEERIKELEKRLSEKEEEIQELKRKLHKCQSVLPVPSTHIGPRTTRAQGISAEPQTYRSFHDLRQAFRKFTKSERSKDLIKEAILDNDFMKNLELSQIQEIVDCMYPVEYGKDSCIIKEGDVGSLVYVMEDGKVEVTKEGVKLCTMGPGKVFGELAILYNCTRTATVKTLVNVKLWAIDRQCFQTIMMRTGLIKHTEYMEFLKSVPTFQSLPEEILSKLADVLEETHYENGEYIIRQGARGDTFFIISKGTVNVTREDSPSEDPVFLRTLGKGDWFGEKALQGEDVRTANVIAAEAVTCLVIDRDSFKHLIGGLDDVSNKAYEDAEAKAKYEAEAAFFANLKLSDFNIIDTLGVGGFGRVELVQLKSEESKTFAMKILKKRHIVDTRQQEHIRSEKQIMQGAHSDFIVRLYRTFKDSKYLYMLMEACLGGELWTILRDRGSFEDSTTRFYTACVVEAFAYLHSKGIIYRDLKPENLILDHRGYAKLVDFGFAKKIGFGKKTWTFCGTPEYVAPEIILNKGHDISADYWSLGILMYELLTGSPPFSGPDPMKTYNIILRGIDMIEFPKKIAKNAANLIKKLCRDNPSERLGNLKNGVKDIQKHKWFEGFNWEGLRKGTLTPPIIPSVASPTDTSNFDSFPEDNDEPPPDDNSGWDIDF

[15] = molecular target: T5, cGMP-dependent protein kinase 1 (Homo sapiens); settings: at 1 µM
[16] = molecular target: T6, cGMP-dependent protein kinase 2 (Homo sapiens) (UniProt Q13237); settings: at 0.1 µM
T6 sequence (whole entry): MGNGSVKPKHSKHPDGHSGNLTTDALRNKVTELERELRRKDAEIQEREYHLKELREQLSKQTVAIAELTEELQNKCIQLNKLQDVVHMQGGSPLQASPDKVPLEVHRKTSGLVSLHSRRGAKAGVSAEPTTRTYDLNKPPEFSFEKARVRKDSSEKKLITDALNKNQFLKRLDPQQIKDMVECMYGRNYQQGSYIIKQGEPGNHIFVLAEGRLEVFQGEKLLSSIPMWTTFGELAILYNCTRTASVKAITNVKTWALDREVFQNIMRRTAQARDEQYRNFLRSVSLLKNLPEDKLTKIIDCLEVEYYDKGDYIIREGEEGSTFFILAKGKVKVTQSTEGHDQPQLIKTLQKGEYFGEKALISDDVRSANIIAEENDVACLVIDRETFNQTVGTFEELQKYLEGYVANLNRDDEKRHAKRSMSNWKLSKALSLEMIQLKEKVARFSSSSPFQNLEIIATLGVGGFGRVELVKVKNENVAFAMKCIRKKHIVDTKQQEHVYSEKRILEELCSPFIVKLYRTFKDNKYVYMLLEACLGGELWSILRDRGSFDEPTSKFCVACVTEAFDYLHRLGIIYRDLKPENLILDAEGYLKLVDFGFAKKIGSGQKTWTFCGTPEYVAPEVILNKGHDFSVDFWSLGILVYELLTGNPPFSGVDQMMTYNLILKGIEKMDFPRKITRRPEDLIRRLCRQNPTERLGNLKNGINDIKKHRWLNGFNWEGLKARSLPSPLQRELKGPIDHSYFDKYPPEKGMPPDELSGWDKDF

[17] = molecular target: T6, cGMP-dependent protein kinase 2 (Homo sapiens); settings: at 1 µM
[18] = molecular target: T7, cAMP-dependent protein kinase catalytic subunit PRKX (Homo sapiens) (UniProt P51817); settings: at 0.1 µM
T7 sequence (whole entry): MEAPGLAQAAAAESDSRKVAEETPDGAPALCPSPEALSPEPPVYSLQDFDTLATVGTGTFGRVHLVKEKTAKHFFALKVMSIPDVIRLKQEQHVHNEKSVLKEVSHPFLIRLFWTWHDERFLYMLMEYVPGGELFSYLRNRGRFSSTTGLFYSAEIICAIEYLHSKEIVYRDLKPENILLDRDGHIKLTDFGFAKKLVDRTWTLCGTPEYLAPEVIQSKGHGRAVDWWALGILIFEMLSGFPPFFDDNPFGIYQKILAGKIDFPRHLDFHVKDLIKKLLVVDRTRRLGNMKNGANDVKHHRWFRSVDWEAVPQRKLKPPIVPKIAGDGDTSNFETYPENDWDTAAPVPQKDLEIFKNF

[19] = molecular target: T7, cAMP-dependent protein kinase catalytic subunit PRKX (Homo sapiens); settings: at 1 µM
[20] = molecular target: Rho-associated protein kinase 1 (Homo sapiens) (UniProt Q13464); settings: at 0.1 µM;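 note: values are mean percent inhibition of ROCK1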
Rho-associated protein kinase 1 (Homo sapiens), sequence (Q13464 2-1354 limits assumed): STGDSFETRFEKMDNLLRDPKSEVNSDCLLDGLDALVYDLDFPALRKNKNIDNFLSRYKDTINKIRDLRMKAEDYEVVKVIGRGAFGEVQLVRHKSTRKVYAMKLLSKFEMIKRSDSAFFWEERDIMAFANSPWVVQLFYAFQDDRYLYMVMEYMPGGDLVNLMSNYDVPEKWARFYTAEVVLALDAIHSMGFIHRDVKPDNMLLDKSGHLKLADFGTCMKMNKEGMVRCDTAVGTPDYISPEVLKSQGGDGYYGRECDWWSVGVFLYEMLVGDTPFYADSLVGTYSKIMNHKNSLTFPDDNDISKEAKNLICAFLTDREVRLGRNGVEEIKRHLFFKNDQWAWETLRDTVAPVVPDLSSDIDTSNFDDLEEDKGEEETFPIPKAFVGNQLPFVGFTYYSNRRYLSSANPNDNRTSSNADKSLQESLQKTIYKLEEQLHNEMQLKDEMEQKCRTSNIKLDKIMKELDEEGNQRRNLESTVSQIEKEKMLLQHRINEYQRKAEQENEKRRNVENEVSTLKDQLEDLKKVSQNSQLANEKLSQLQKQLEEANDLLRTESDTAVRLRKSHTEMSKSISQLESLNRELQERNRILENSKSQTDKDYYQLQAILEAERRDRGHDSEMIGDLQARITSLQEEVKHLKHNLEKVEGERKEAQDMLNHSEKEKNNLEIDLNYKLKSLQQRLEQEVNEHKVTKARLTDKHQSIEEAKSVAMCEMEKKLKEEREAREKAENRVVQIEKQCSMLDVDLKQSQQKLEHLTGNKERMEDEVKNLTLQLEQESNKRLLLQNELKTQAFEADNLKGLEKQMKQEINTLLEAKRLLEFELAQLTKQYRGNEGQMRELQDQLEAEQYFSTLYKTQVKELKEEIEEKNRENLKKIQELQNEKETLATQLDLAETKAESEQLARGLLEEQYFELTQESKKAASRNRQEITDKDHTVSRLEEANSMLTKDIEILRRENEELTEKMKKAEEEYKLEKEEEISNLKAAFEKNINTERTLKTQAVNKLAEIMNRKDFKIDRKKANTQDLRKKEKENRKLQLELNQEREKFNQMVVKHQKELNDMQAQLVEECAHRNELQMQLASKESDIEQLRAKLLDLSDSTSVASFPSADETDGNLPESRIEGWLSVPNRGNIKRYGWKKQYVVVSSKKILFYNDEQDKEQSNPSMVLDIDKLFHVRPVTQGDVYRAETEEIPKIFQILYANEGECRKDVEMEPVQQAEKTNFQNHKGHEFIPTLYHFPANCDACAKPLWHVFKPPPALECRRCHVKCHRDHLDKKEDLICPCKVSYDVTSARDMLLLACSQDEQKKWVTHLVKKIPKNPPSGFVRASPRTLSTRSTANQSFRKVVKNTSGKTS

Protein kinase C theta type (Homo sapiens), sequence (Q04759 whole entry, looked up): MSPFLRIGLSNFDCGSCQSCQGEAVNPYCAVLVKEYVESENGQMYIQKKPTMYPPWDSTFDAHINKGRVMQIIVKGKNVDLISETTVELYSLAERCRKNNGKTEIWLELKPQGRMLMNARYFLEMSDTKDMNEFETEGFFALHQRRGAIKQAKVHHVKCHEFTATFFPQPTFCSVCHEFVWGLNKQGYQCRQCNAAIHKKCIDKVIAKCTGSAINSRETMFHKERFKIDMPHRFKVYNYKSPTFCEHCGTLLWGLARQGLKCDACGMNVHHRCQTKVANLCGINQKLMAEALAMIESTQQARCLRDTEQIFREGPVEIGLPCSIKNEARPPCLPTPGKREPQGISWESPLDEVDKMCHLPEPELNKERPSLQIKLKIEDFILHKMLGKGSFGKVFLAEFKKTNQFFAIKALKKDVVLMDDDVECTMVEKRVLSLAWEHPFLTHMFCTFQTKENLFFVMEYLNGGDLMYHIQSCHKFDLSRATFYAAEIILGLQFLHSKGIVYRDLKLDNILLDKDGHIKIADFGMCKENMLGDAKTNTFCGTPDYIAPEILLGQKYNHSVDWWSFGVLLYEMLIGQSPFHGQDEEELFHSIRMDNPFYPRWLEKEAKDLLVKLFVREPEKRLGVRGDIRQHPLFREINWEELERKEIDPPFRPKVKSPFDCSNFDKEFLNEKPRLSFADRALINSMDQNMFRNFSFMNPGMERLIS
Protein kinase C beta type (Homo sapiens), sequence (P05771 2-671 limits assumed): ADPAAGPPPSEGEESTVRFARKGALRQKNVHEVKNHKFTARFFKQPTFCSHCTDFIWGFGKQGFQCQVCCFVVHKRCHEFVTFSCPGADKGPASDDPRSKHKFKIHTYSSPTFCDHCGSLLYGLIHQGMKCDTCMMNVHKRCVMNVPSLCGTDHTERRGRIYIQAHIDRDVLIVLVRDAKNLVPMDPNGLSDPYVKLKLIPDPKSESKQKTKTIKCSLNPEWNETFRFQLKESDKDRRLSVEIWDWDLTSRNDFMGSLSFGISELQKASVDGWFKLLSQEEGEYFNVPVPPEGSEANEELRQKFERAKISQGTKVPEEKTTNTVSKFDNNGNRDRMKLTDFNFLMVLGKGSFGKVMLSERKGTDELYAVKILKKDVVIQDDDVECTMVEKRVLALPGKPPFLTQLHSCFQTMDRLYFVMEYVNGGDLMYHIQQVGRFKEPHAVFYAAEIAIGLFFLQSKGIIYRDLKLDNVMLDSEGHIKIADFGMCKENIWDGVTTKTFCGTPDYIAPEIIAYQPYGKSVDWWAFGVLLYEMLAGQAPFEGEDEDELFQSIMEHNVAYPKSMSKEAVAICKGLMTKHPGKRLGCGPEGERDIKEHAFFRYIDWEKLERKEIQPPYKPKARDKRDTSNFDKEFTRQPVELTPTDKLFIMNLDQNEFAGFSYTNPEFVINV

| SMILES | inhibition [1] | inhibition [2] | inhibition [3] | inhibition [4] | inhibition [5] | inhibition [6] | inhibition [7] | inhibition [8] | inhibition [9] | inhibition [10] | inhibition [11] | inhibition [12] | inhibition [13] | inhibition [14] | inhibition [15] | inhibition [16] | inhibition [17] | inhibition [18] | inhibition [19] | inhibition [20] |
| --- | --- | --- | --- | --- | --- | --- | --- | --- | --- | --- | --- | --- | --- | --- | --- | --- | --- | --- | --- | --- |
| COC(=O)c1ccc2c(c1)C(=Cc1cc(Br)c(O)c(Br)c1)C(=O)N2 | 0.79% | 1.17% | 0.96% | 1.25% | 1.86% | 1.12% | 1.9% | 5.07% | 7.26% | 4.47% | 3.79% | 4.47% | 5.87% | 2.45% | 5.8% | 1.59% | 6.29% | 1.47% | 1.86% | 2.01% |
| FC(F)(F)c1ccc(-c2nn3ncccc3c2-c2ccnc(Nc3ccc4c(c3)OCCO4)n2)cc1 | 5.47% | 6.58% | 3.53% | 2.52% | 5.32% | 5.29% | 6.33% | 2.27% | -1.71% | 0.7% | 3.07% | -0.32% | -0.07% | 3.5% | 5.3% | 3.41% | 4.83% | 5.94% | 8.53% | 1.44% |
| CC(C)c1ccc2c(c1)NC(=O)/C2=N/Nc1ccc(S(N)(=O)=O)cc1 | -0.76% | -1.39% | -2.44% | -0.41% | -0.44% | -0.24% | 0.73% | 0.07% | 0.8% | -0.15% | -0.41% | -0.27% | -0.32% | -1.53% | 1.06% | -0.39% | -0.18% | 0.2% | -0.32% | -1.01% |
